Bioassay records from PubChem BioAssay.
Giardia killer – Giardia lamblia killing; Giardia lamblia trophozoite viability; activity change, % at 7.66 µM, hits read low; 340,000 tested, 0.15% active; in the data active = activity change below about -80%; inconclusive = between about -30% and that limit;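 note: parasites exposed to compound for two days anaerobically before the ATP read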
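Anaerobic 48 hrs incubation at 37 deg C of 100 trophozoites/well with test compounds; ATPLite 1-Step luminescence, 15-30 min RT, reports cellular ATP as viability.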
TDP1 inh – TDP1 (human) enzyme inhibition. Q9NUW8. recombinant TDP1, AlphaScreen DNA substrate cleavage. Potency, µM (doses to about 130 µM), without a hit: top-dose activity change, negative = inhibition, actives largely listed as inhibitors. 350,000 tested, 0.28% active. AID 485290; note: potency is the fitted concentration of half-maximal effect; nearly all actives have a fitted effect of over 40% in size
Target sequence (Q9NUW8 whole entry, looked up): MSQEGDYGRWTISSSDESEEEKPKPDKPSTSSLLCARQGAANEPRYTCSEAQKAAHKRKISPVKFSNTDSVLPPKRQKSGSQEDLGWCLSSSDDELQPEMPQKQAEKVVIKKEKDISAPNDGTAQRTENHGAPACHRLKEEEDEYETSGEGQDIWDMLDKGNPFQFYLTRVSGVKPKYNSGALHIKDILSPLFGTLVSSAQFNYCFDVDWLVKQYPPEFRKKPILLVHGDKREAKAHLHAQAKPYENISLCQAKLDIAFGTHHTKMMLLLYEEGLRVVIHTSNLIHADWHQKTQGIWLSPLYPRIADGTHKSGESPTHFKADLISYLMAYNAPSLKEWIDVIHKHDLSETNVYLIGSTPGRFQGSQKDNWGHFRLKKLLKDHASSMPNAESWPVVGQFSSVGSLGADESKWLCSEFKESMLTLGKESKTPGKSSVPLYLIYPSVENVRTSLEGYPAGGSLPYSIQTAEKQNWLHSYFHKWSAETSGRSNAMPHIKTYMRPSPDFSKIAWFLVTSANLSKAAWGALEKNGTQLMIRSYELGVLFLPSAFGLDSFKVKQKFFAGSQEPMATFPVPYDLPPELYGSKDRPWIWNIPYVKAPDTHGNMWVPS
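Compounds were preincubated with Tdp1 (1 nM final) for 15 min at room temperature before substrate (15 nM final) started a 5 min reaction; beads (10 ug/ml final) were then added for 10 min before AlphaScreen detection.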
DT40 TDP1 CPT – DT40-hTDP1 cell growth loss with CPT; chicken DT40 Tdp1-/-;hTDP1 cells + 20 nM CPT, ATP luminescence, 48 h; Potency, µM (highest dose often 46.2 µM), for inactives: at the top dose activity change, negative = growth inhibition, hits mostly inhibitors; 420,000 tested, 12% active; note: potency is the fitted concentration of half-maximal effect; nearly all actives have a fitted effect of over 55% in size
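Cell growth measured by CellTiter-Glo luminescence after a minimum 48 h, 37 C compound exposure with 20 nM CPT in Tdp1-knockout DT40 cells stably expressing hTDP1, seeded 400/well; qHTS titration format.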
IL-1B inflam inh – inflammasome signaling inhibition, IL-1 beta readout; 360,000 tested, 4.7% active; THP-1 LPS/ATP IL-1B secretion, AlphaLISA, 16 h; active compounds read low; activity change, % at 57.5 µM; in the data active = activity change below about -50%; inconclusive = mostly about -30% to -49%
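Secreted IL-1B measured by AlphaLISA bead assay after 16 h compound exposure of THP-1 cells; compounds (final up to 57.5 uM) added 1 h before LPS (250 ng/mL) and ATP (1.25 mM) stimulation; lower signal means less secretion.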
DT40 TDP1 no CPT – qHTS for Inhibitors of human tyrosyl-DNA phosphodiesterase 1 (TDP1): qHTS in cells in absence of CPT. 420,000 tested, 15% active. Potency, µM (doses to about 46.2 µM), without a hit: top-dose activity change, negative = growth inhibition, usual class: inhibitors. AID 686978, 2013. DT40 Tdp1-/- hTDP1 cells, no CPT, ATP luminescence, 48 h; note: potency is the fitted concentration of half-maximal effect; nearly all actives have a fitted effect of over 55% in size
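Seeded 400 DT40-hTDP1 cells/well (vehicle DMSO, no 20 nM CPT); pinned compounds; ≥48 hr at 37 °C; CellTiter-Glo luminescence as viability measure.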
ELG1 DNA repair – inhibitors of ELG1-dependent DNA repair in HEK293T cells; HEK293T ELG1-luciferase reporter, luminescence, 16 h; DNA damage induced by 5-fluorouridine; Potency, µM (titrated, usually from 46.1 µM), without a hit: at the top dose activity change, negative = inhibition, most hits filed as inhibitors; 330,000 tested, 2.3% active; note: potency is the fitted concentration of half-maximal effect; nearly all actives have a fitted effect of over 55% in size
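Step one: seed 2,000 cells per well. Step two: pin-transfer compound or DMSO alongside 5-fluorouridine. Step three: incubate 16 hr, 37 °C, 5% CO2. Step four: add ONE-Glo, wait 30 min, read luminescence.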
Active calls of the source: *; [ ] = dose if it differs, or a comment. Hits are enriched below; roughly 19% of the tested compounds scored in any of these assays. Unless noted, calls come from the whole dose curve; as a rule, active = well fitted curve in the direction sought with a large enough effect; inconclusive = small, poorly fitted or top-dose-only effect, or another doubt; inactive = no such curve, though single readings can be large; an effect the other way counts as inactive or inconclusive. % is set by controls: 0 for no effect and ±100 for the full control effect.

Results for Cc1ccccc1Nc1cc(C(=O)NCc2cccs2)c2ccccc2n1 ?
TDP1 inh: 0%; DT40 TDP1 CPT: 21µM*; DT40 TDP1 no CPT: inconclusive

How did Cc1ccc(S(=O)(=O)c2nnn3c2nc(NC2CCCCCC2)c2sccc23)cc1C do in these assays?
TDP1 inh: -3%; DT40 TDP1 CPT: 15µM*; DT40 TDP1 no CPT: 21µM*

Results for CCOC(=O)C(=CNc1cc(C)ccn1)C(=O)OCC ?
Giardia killer: 5; TDP1 inh: 8%; DT40 TDP1 CPT: -4%; IL-1B inflam inh: 19; DT40 TDP1 no CPT: inconclusive; ELG1 DNA repair: -4%

Results for NCC[C@H](O)C(=O)N[C@@H]1C[C@H](N)[C@@H](O[C@H]2O[C@H](CN)CC[C@H]2N)[C@H](O)[C@H]1O[C@H]1O[C@H](CO)[C@@H](O)[C@H](N)[C@H]1O ?
DT40 TDP1 CPT: -4%; DT40 TDP1 no CPT: -24%

Results for Cc1ccccc1C1(CC(=O)N2CCC[C@H]2C(N)=O)CC(=O)N(C2CCCC2)C1=O (stereo partly specified) ?
DT40 TDP1 CPT: 20%[9.04 µM]; DT40 TDP1 no CPT: -3%

Results for COc1ccc(C(C[N+](=O)[O-])c2c(C)[nH]n(-c3ccccc3)c2=O)cc1 (stereo unspecified) ?
Giardia killer: -11; DT40 TDP1 CPT: 13µM*; IL-1B inflam inh: -52*; DT40 TDP1 no CPT: 16µM*; ELG1 DNA repair: -15%

What do the screens show for `CCCC(=O)c1ccc(N2CCC(C)CC2)c(F)c1`?
Giardia killer: 3; TDP1 inh: 3%; DT40 TDP1 CPT: inconclusive; IL-1B inflam inh: 2; DT40 TDP1 no CPT: inconclusive; ELG1 DNA repair: inconclusive

How did COc1ccc(NC(=O)CSCc2cc(=O)c3cc(Cl)ccc3[nH]2)cc1 do in these assays?
TDP1 inh: 3%; DT40 TDP1 CPT: 1%; DT40 TDP1 no CPT: -29%

Results for NC(=S)NN=C(c1ccc(Br)cc1)C1CC1 ?
Giardia killer: 9; DT40 TDP1 CPT: inconclusive; IL-1B inflam inh: -76*; DT40 TDP1 no CPT: inconclusive

How did COc1cccc(N2CCN(C(=O)c3ccc(CS(=O)c4ccc(C)cc4)o3)CC2)c1 (stereo unspecified) do in these assays?
Giardia killer: 15; TDP1 inh: 4%; DT40 TDP1 CPT: 0.58µM*; IL-1B inflam inh: 31; DT40 TDP1 no CPT: 0.52µM*; ELG1 DNA repair: 10%

How did Cc1ccc(OCc2nnc(SCC(=O)c3ccccc3)n2Cc2ccco2)cc1 do in these assays?
Giardia killer: -11; TDP1 inh: 5%; DT40 TDP1 CPT: 23µM*; IL-1B inflam inh: -9; DT40 TDP1 no CPT: 18µM*; ELG1 DNA repair: inconclusive

How did COC(=O)c1c(C)nn(-c2ccc(OC(F)(F)F)cc2)c1-c1snnc1C do in these assays?
Giardia killer: -6; TDP1 inh: -8%; DT40 TDP1 CPT: inconclusive; IL-1B inflam inh: -3; DT40 TDP1 no CPT: 16µM*; ELG1 DNA repair: inconclusive

How did CCCCNc1ccc2c(c1)C1CC2CCN1C(=O)OCc1ccccc1 (stereo unspecified) do in these assays?
Giardia killer: -4; DT40 TDP1 CPT: inconclusive; IL-1B inflam inh: -20; DT40 TDP1 no CPT: inconclusive

What do the screens show for `Cc1ccc(-c2csc(NC(=O)C[n+]3cc(-c4ccc(C)cc4)n4c3CCC4)n2)cc1`?
Giardia killer: -3; TDP1 inh: 3%; DT40 TDP1 CPT: 5.8µM*; IL-1B inflam inh: -94*; DT40 TDP1 no CPT: 9.2µM*; ELG1 DNA repair: inconclusive

What do the screens show for `COc1cc(-c2ccno2)ccc1S(=O)(=O)N1CCN(c2cc(C)ccc2C)CC1`?
TDP1 inh: 4%; DT40 TDP1 CPT: inconclusive; DT40 TDP1 no CPT: inconclusive

What do the screens show for `COc1ccc(N/N=C(/C(C)=O)N2CCCc3ccccc32)cc1`?
Giardia killer: 3; TDP1 inh: 8%; DT40 TDP1 CPT: inconclusive; IL-1B inflam inh: -25; DT40 TDP1 no CPT: inconclusive; ELG1 DNA repair: 0%

What do the screens show for `CCOc1ccc(OCCC(=O)NNC(=O)c2ccncc2)cc1`?
Giardia killer: 13; DT40 TDP1 CPT: 9%; IL-1B inflam inh: -1; DT40 TDP1 no CPT: 0%; ELG1 DNA repair: 16%

How did O=C(O)c1cc(-c2ccc(/C=C3\NC(=O)N(c4ccc(Cl)cc4)C3=O)o2)ccc1Cl do in these assays?
Giardia killer: 2; TDP1 inh: 6.3µM*; DT40 TDP1 CPT: -7%; IL-1B inflam inh: -11; DT40 TDP1 no CPT: -11%; ELG1 DNA repair: 6%

How did CN(C)C1=NC[C@H](Cc2ccccc2)N1CCCC1CCCCC1 do in these assays?
Giardia killer: -15; TDP1 inh: -6%; DT40 TDP1 CPT: 7.3µM*; IL-1B inflam inh: inconclusive; DT40 TDP1 no CPT: 6.5µM*; ELG1 DNA repair: 4%

What do the screens show for `CCCN1C2CCCC1CC(NC(=O)c1ccc(Br)cc1)C2` (stereo unspecified)?
Giardia killer: 16; TDP1 inh: 1%; DT40 TDP1 CPT: 4%; IL-1B inflam inh: -12; DT40 TDP1 no CPT: -17%; ELG1 DNA repair: -8%

How did CCOC(=O)c1nn(-c2ccccc2)c(=O)c2c(N)scc12 do in these assays?
Giardia killer: -16; TDP1 inh: 4%; DT40 TDP1 CPT: 8.2µM*; IL-1B inflam inh: 19; DT40 TDP1 no CPT: 15µM*; ELG1 DNA repair: -17%

What do the screens show for `CN(C)/C=N/c1nc2c(ncn2C2CC(O)C(CO)O2)c(=O)[nH]1` (stereo unspecified)?
Giardia killer: 7; TDP1 inh: 2%; DT40 TDP1 CPT: -14%; DT40 TDP1 no CPT: -1%

Results for C/C(CCc1ccc2c(c1)OCO2)=N\N=C1\NC(=O)CC(C(=O)Nc2ccc(Cl)cc2)S1 (stereo unspecified) ?
Giardia killer: 7; TDP1 inh: 6%; DT40 TDP1 CPT: -5%; IL-1B inflam inh: 19; DT40 TDP1 no CPT: -3%; ELG1 DNA repair: 4%

Results for CN(C)C(=O)N1CCC(C(=O)N2CCCC(C(=O)c3cccc4ccccc34)C2)CC1 (stereo unspecified) ?
Giardia killer: 2; DT40 TDP1 CPT: -26%; IL-1B inflam inh: 7; DT40 TDP1 no CPT: inconclusive; ELG1 DNA repair: inconclusive

What do the screens show for `Cc1ccc2cc(CN(Cc3cccs3)Cc3nnnn3CC3CCCO3)c(=O)[nH]c2c1C` (stereo unspecified)?
Giardia killer: 1; TDP1 inh: 2%; DT40 TDP1 CPT: inconclusive; IL-1B inflam inh: 12; DT40 TDP1 no CPT: 18µM*; ELG1 DNA repair: inconclusive

Results for COc1ccc(N(CC(=O)N2CCN(c3ccccc3F)CC2)S(=O)(=O)c2c(C)noc2C)cc1 ?
Giardia killer: 17; TDP1 inh: 2%; DT40 TDP1 CPT: inconclusive; IL-1B inflam inh: -9; DT40 TDP1 no CPT: inconclusive; ELG1 DNA repair: 23%

How did O=C(/C=C/c1ccc(S(=O)(=O)N2CCOCC2)cc1)NC(=S)Nc1ccc(Cl)cc1Cl do in these assays?
Giardia killer: 2; TDP1 inh: 5%; DT40 TDP1 CPT: inconclusive; IL-1B inflam inh: -90*; DT40 TDP1 no CPT: inconclusive; ELG1 DNA repair: 6%
